# Measured values taken from the supplement of paper PMC3334620.
# Over roughly 33,000 sequences, “E-score (-0.5 to 0.5)” has its median near -0.035; the highest 2% begin near 0.34. For the sample, the highest values were picked, then their nearest neighbours and some sequences at random.
# Target: T1, Mot3 (UniProt P54785)
# T1 sequence: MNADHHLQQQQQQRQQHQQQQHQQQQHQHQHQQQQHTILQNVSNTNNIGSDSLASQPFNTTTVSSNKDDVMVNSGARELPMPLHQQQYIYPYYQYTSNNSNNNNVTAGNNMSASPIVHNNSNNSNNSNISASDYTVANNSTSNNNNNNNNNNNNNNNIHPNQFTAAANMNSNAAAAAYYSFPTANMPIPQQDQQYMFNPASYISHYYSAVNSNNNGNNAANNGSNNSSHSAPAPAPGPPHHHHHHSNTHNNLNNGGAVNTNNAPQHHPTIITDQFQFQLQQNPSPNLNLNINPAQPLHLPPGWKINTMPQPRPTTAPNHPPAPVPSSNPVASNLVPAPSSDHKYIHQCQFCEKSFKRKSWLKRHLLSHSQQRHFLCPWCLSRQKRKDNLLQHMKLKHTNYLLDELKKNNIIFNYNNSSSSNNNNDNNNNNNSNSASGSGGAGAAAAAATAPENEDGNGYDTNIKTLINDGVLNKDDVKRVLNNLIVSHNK
# Assay: PBM E-score (8-mer binding enrichment) (E-score (-0.5 to 0.5)); higher = stronger / more preferred TF binding
# Details: protein concentration: 200 nM; construct: GST-full length
# Procedure: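 Universal 'all 10-mer' protein binding microarrays (Agilent AMADID 015681) probed with GST-tagged S. cerevisiae TFs (full-length or DBD) made by in vitro transcription/translation (PURExpress), about 100-200 nM. Bound TF was detected with fluorescent anti-GST. Each ungapped 8-mer (which stands for itself and its reverse complement) is scored by the PBM enrichment score (E-score), a modified Wilcoxon-Mann-Whitney statistic from -0.5 to +0.5, computed with the Universal PBM Analysis Suite. Scale: above 0.35 generally sequence-specific binding.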
row,Sequence,PBM E-score
1,CGATACTC,-0.259
2,CTCAGCAG,-0.113
3,ATCACATG,0.195
4,AAGGAACC,0.462
5,CTTCCTGA,-0.0128
6,AGCCTGCA,0.344
7,CGTCGCAA,-0.149
8,GCGCTCGA,-0.00313
9,AAATGTAA,0.346
10,ATGTAAGA,0.309
11,CCTTAAGC,0.0192
12,AATAACAC,0.31
13,AACAGGTA,0.269
14,AAGGCGCA,0.336
15,GGGTGTAA,0.223
16,CAGTGCGC,-0.292
17,ATCTCTTG,-0.0945
18,AACAGGAC,0.19
19,AACGTGCA,0.136
20,GCCAGGCC,-0.25
21,GAAAAGCC,-0.338
22,ACTTGTAT,0.173
23,GTTCACGA,-0.101
24,TGTAAAAA,0.379
25,CATGTTAA,0.411

row,Sequence,PBM E-score
1,CAGGAAAG,0.432
2,ATGGCAAC,-0.0341
3,GGCCGAAA,-0.186
4,TCAAGACA,-0.0248
5,ACTCCAAG,-0.0115
6,GGTAGGAA,0.313
7,AAGCGCAG,-0.124
8,ACATGTAG,0.388
9,ACTACATA,0.325
10,AGAAAAGC,-0.171
11,CCCAGTGA,-0.203
12,AGTATGTA,0.289
13,CATACGCG,0.155
14,GAGGCATC,0.145
15,CCAGGAGC,-0.247
16,ACACGCGA,0.292
17,CGGCAACA,0.0868
18,CAACTACC,-0.02
19,CAAGGAAG,-0.00272
20,ACTGCGGC,-0.227
21,CCGTGTCC,0.0332
22,CTCTGTAC,0.0774
23,AAGCAACG,0.0783
24,TATTTAAA,0.231
25,CTACACTC,0.0954

row,Sequence,PBM E-score
1,ATTACATG,0.435
2,AATGTGTA,0.289
3,ACAGGATG,0.00887
4,ACAACACA,0.337
5,CCTAGGAC,-0.0674
6,GCTACCAC,-0.216
7,CAAGGCTC,0.0281
8,AGAGTGGA,-0.0533
9,CTTGTAAA,0.378
10,AGTTCCGG,-0.359
11,GAGTTAAC,0.0651
12,CGTGCCCA,0.355
13,CGTGTTAG,0.354
14,AGGAAACC,0.42
15,CAGACCGG,-0.14
16,CGCGACGC,-0.148
17,TACAGGGA,0.0536
18,AAATCGCC,-0.255
19,ATATGTAC,0.274
20,GTGTTAAC,0.352
21,TACAGGTA,0.393
22,TTAGGCAA,0.481
23,ACGAACAG,-0.0228
24,AATATGTA,0.277
25,ATGGCCAT,-0.171

row,Sequence,PBM E-score
1,TACGAACA,0.18
2,GCCCTAGC,-0.184
3,ATAAGTTA,0.213
4,ATCTAAAG,0.136
5,GCATGATA,0.0933
6,AGTGCCGG,0.0259
7,TCCTGTAA,0.338
8,ACACGCGT,0.36
9,AGATACCT,-0.096
10,GATTACAC,0.419
11,AGTAAAAA,0.16
12,CTGTGTGA,0.181
13,GTGTAAGA,0.312
14,ATGGCATC,-0.162
15,GGCGCCCC,-0.0368
16,CATTACAA,0.301
17,ACAAGGCG,0.109
18,ACGTACGG,-0.163
19,GCTAGGCC,-0.374
20,CCAGGAAA,0.324
21,ATTACAAG,0.388
22,ATTTAGGC,0.339
23,ATGCCTTA,0.342
24,CGTAGGAA,0.351
25,AAGAACTG,-0.196

row,Sequence,PBM E-score
1,ACATGAAT,0.294
2,AGTCCTCC,-0.221
3,AGGTCGAA,0.00993
4,GAGGTACA,0.192
5,AGTGTGCC,0.355
6,ACCAGCGT,-0.0988
7,ATCTTGGG,-0.157
8,ATGTACAC,0.338
9,AGCTATGC,-0.0718
10,AGTATCGA,0.122
11,ACCTGCTC,0.166
12,GAAGGTAA,0.397
13,CAGTGTAC,0.0758
14,ATCCAGCG,-0.127
15,CTTTTACA,0.345
16,AACTCTAG,0.00906
17,AACCGTAG,-0.229
18,ATGCTCAG,0.15
19,AATGAGCC,-0.238
20,GTATCCAA,-0.0981
21,TCTAGGCA,0.458
22,ACAGTGGG,-0.0834
23,GGAAGGAC,-0.122
24,CATGTAGG,0.374
25,GGGAGGAA,-0.11

row,Sequence,PBM E-score
1,TGAGGAAA,0.0921
2,ACACCGGA,0.0203
3,CCAGGCGA,-0.155
4,ACCGCTCC,-0.258
5,AAAGTGTG,0.0664
6,ACACATGG,0.144
7,AGAGGGCC,-0.371
8,AGCCAAGG,-0.106
9,CCCTTTAC,0.15
10,GATCCTCC,-0.303
11,ACATGTCT,0.235
12,TAGAGGCA,0.389
13,CGAAGGCA,0.476
14,CCATCTGC,-0.272
15,CGGATCAC,-0.00917
16,TTTACAAA,0.331
17,GCATTCTA,0.0333
18,ATTAGCCA,-0.147
19,GCCAGCGC,-0.236
20,TCCAGGCA,0.463
21,CAAGGCAC,0.488
22,CTTTCCCA,-0.0799
23,GGGTAGTA,-0.109
24,ATGAGGCG,-0.119
25,GGGGTCTA,-0.0481

row,Sequence,PBM E-score
1,GGATGTAA,0.295
2,AGAAGGAG,-0.107
3,AGTGCCTA,0.484
4,TAATGTAA,0.354
5,GGCAGGCC,-0.165
6,CACTTTTA,0.117
7,CTATGAAC,0.2
8,CGTGCCCC,0.00946
9,CTGCTTGC,0.0147
10,AAGGAAAA,0.417
11,GGCCCTAC,-0.281
12,CGACACGC,0.157
13,ACACGGGC,0.259
14,CGCACCTA,-0.125
15,ATGCGTAA,0.32
16,AACCATCT,-0.143
17,AAATACCC,-0.0215
18,GGATTTAC,0.174
19,TAAGGCTA,0.129
20,GTACCTTA,0.355
21,TCTTTACA,0.389
22,CAATGGAC,-0.189
23,GGATGCGA,-0.246
